About 2,000 (36%) of roughly 5,500 compounds were called active. Inconclusive results (about 18%) are left out. Rule as the data show it: active = normalized growth mostly below about 0.91 (no sharp cut-off); inconclusive = no clear call, values can overlap the other calls; inactive = mostly above about 0.92. This is one part of the list.
Test: chemical genetic growth profiling, strain panel (AID 1159580);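 also: tested at 20 µM; growth read once vehicle control cultures reached saturation at 30 °C; 1 = growth at the plate median or of vehicle wells; lower values mean less growth of the strain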
Settings: S. cerevisiae deletion strains, growth OD

Measured: normalized growth

CN1CCC23CCCC[C@H]2C1Cc1ccc(O)cc13 (stereo partly drawn)
inactive: locus YAL040C, strain CLN3, hits give low values 1.01 | locus YCL061C, strain MRC1 (second series), hits give low values 1 | locus YDR363W, strain ESC2, hits give low values 1.03 | locus YER002W, strain NOP16, hits give low values 0.998 | locus YGR229C, strain SMI1, hits give low values 1.04 | locus YJR075W, strain HOC1, hits give low values 1.01 | locus YNL153C, strain GIM3, hits give low values 1.02 | locus YNL175C, strain NOP13, hits give low values 1.01 | locus YNL197C, strain WHI3, hits give low values 1.05 | locus YNL224C, strain SQS1, hits give low values 1.01 | locus YNL322C, strain KRE1, hits give low values 1.02 | locus YOR083W, strain WHI5 (second series), hits give low values 0.989 | locus YPL055C, strain LGE1, hits give low values 0.998

— PubChem BioAssay AID1159580 (chemical genetic matrix, 2015)
